SMILES strings stand for the structures. The whole screen tested about 1,100 compounds, of which about 350 (32%) were called active. The list is a sample of the results. Results with a measured potency or affinity are listed apart. A number with no mark means an inactive call. No rule for the calls is given here.

The nature of the assay: viability loss in CEM21 cells – cell-based, CellTiter-Glo luminescence, cherry-picked, cytotoxicity control for viral fusion inhibitor project, dose response (AID 652042). Conditions: CellTiter-Glo ATP luminescence, 24 h; series mostly up to 35 µM; activity change, negative = cytotoxicity: at the top concentration.
For the compound `C=C1CCN([C@@H](Cc2ccccc2)C(=O)NCCC(C)C)S(=O)(=O)c2ccccc21`, the “activity change, negative = cytotoxicity” value is -5.67%.

Turning to `O=C(NCCc1ccccc1)c1ccc2c(c1)OCCO2`, the “activity change, negative = cytotoxicity” value was -9.04%. Turning to `CSCCC(NS(=O)(=O)c1ccc2c(c1)oc(=O)n2C)C(=O)NC1CCCc2ccccc21` (centres undefined), the “activity change, negative = cytotoxicity” value was 4.91%. With `CC(=O)c1ccc([C@H]2C[C@@]34CN(C(=O)OC(C)(C)C)S(=O)(=O)[C@H]3C[C@H]2O4)cc1` the figure was 2.58%; with `CN(C)CC(=O)Nc1ccc2c(c1)[C@H]1C[C@@H](CC(=O)NCCc3ccccc3)O[C@H](CO)[C@H]1O2`, -2.04% [at 30 µM]; with `O=C(Nc1cccc(C(=O)O)c1)Nc1ccc2c(c1)OCO2`, -7.93%. For the compound `COc1ccc(NC(=O)C2CCCN2S(=O)(=O)c2ccc3c(c2)CCC(=O)N3)cc1Cl` (centres undefined), the “activity change, negative = cytotoxicity” value is -0.458%.

On to `O=C(COc1ccc(-n2cnnn2)cc1)Nc1ccc(F)c(F)c1`, for which the “activity change, negative = cytotoxicity” value was 3.75%. On to `Cn1cccc1C(=O)OCC(=O)NCCc1ccc(S(N)(=O)=O)cc1`, for which the “activity change, negative = cytotoxicity” value was 6%. The same measure for `Cc1cc2c3c(c1)C1(SCC(=O)N1c1ccc(F)cc1)C(=O)N3C(C)(C)CC2C` (centres undefined): -0.52% [at 16 µM].

For the compound `CCN(CC)S(=O)(=O)c1cc(NC(=O)C(=O)c2c(-c3ccccc3)cc3ccccn23)ccc1C`, the “activity change, negative = cytotoxicity” value is -16%. Take `CC(C)N(Cc1nc(-c2ccccc2)no1)C(=O)CN(C)S(=O)(=O)c1ccc(Br)cc1`: the “activity change, negative = cytotoxicity” value is -16%.

`O=C(NCC[C@@H]1CC[C@@H](NS(=O)(=O)c2ccccc2F)[C@@H](CO)O1)c1ccc(F)cc1`: the “activity change, negative = cytotoxicity” value was -1.41%. With `O=C(C[C@@H]1CC[C@@H](NC(=O)c2ccncc2)[C@H](CO)O1)NCCc1ccncc1`, the “activity change, negative = cytotoxicity” value was -1.24%. As for `COc1cccc(S(=O)(=O)N[C@H]2CC[C@H](CC(=O)NCc3ccncc3)O[C@@H]2CO)c1`, the “activity change, negative = cytotoxicity” value is 1.11%. With `COc1cccc(CNC(=O)C[C@@H]2C=C[C@H](NC(=O)C3CCC3)[C@H](CO)O2)c1` the figure was 0.694%; with `O=C(C[C@H]1CC[C@@H](NC(=O)Nc2ccccc2F)[C@@H](CO)O1)NCc1ccc(Cl)cc1`, 0.724%; with `O=C(C[C@H]1C=C[C@@H](NC(=O)Nc2ccccc2F)[C@@H](CO)O1)NCc1ccc(Cl)cc1`, -7.24%. Turning to `COC(=O)[C@@]1(C)[C@H]2C(=O)N(Cc3ccccc3)C(=O)[C@H]2[C@H]2CN=C(SCc3ccc(C#N)cc3)N21`, the “activity change, negative = cytotoxicity” value is -13.8%. On to `CN(C[C@H](Cc1ccccc1)N(C[C@H](c1ccccc1)N(CCc1ccccc1)N=O)N=O)N=O`, for which the “activity change, negative = cytotoxicity” value is -4.42%. Turning to `Cc1ccc(C(c2nnnn2CS(=O)(=O)c2ccc(C)cc2)N2CCCC2)cc1` (centres undefined), the “activity change, negative = cytotoxicity” value was -1.57%. With `N#Cc1ccc(C(c2nnnn2CCc2ccccc2)N2CCCCCC2)cc1` (centres undefined), the “activity change, negative = cytotoxicity” value is -20.5%. With `COc1ccc(NC(=O)Nc2ccc3c(c2)C(=O)N([C@@H](C)CO)C[C@H](C)[C@H](CN(C)Cc2ccncc2)OCCCC[C@H](C)O3)cc1` the figure was -11.8%. With `Cc1ccc(C(C(=O)NC2CCCCC2)N(C(=O)c2csnn2)C2CCCC2)o1` (centres undefined) the figure was 4.56% [at 16 µM]; with `Cc1ccc(-c2nnn(CC(=O)N(CC3CCCO3)C(C(=O)NC3CCCCC3)c3ccc(F)cc3)n2)o1` (centres undefined), -2.01%. For the compound `COc1ccc(NC(=O)CN2CCC(C(N)=O)(N3CCCCC3)CC2)cc1`, the “activity change, negative = cytotoxicity” value was 5.51%.

With `CC1CCN(C(=O)c2ncn3c2C(=O)N[C@@H](C)C3)CC1`, the “activity change, negative = cytotoxicity” value is -5.66%.

As for `COc1ccc(-c2cc(C3CCN(c4cc(Cl)nc(N)n4)CC3)[nH]n2)cc1`, the “activity change, negative = cytotoxicity” value is -13.3%.

For the compound `CCOc1ccc(OCc2cccc(C(=O)N/N=C/c3cccnc3)c2)cc1`, the “activity change, negative = cytotoxicity” value is -2.87%. On to `Cc1ccc(S(=O)(=O)N(C)C)cc1NC(=O)COc1ccccc1C(=O)Nc1ccccc1`, for which the “activity change, negative = cytotoxicity” value is -16.9%. With `CC(c1nc2ccccc2c(=O)[nH]1)N(C)CCOc1ccc(Cl)cc1` (centres undefined) the figure was -7.82%. The same measure for `Cc1ccccc1CCN(C(=O)c1csnn1)C(C(=O)NC1CCCC1)c1ccncc1` (centres undefined): -5.49%; for `CC(C)CCN(C(=O)c1csnn1)C(C(=O)NC1CCCC1)c1ccc(F)cc1` (centres undefined): -7.24%. In the case of `CCOC(=O)c1ccc(NC2c3ncccc3C(=O)N2Cc2ccc(F)cc2)cc1` (centres undefined), the “activity change, negative = cytotoxicity” value was -4.33%. With `COc1cc(NC2c3ccccc3C(=O)N2Cc2ccccc2)cc(OC)c1OC` (centres undefined) the figure was 3.26%; with `COc1ccc(-c2cc(=O)oc3c(C)c(O)c(CN(C)C)cc23)cc1`, 5.55%; with `COc1ccc(S(=O)(=O)NNC(=O)C2Cc3c(ccc4ccccc34)O2)cc1` (centres undefined), -11.3%. As for `CC(C)n1c(NCCc2ccccc2)nc2c1c(=O)n(C)c(=O)n2C`, the “activity change, negative = cytotoxicity” value was -25.5%. In the case of `CN(C)S(=O)(=O)c1ccc(N2CCCC2)c(C(=O)NCCc2ccc(F)cc2)c1`, the “activity change, negative = cytotoxicity” value was -0.85%. With `CC[C@]1(C(=O)OC)[C@H]2C(=O)N(Cc3ccccc3)C(=O)[C@H]2[C@H]2CN=C(SCc3ccc(C)cc3)N21` the figure was -9.52%.

Turning to `COCc1[nH]nc2c1C(c1ccc(F)cc1)N(Cc1ccccc1)C2=O` (centres undefined), the “activity change, negative = cytotoxicity” value is -2.79%. As for `COc1ccc(OC)c(CN2C(=O)c3ccccc3C2c2nnnn2-c2c(C)cccc2C)c1` (centres undefined), the “activity change, negative = cytotoxicity” value was -7.17%.

Take `COc1ccc(CCN2C(=O)c3[nH]nc(-c4ccccc4O)c3C2c2cccc(O)c2)cc1OC` (centres undefined): the “activity change, negative = cytotoxicity” value is -2.82%. With `COc1ccc(CCN2C(=O)c3[nH]nc(-c4ccccc4O)c3C2c2ccc(C)cc2)cc1OC` (centres undefined) the figure was -12.2%.

The values are drawn from PubChem BioAssay AID652042 (Broad Institute, 2013).
